Experimental data from PubChem BioAssay (Tox21).
Results filed as inconclusive are left out. A number with no mark means an inactive call. The call rests on the fitted dose curve; in most records, active means well fitted activation curve with a large enough effect in the repeat runs; inconclusive means weak or mixed curves; inactive means flat fitted curve, though single readings scatter.
On the % scale 0 is the no-effect control and ±100 the full control effect.

Experiment: Caspase-3/7 induction in HepG2 cells by small molecules, qHTS assay (AID 1346978); further: nearly all actives have a fitted effect of over 15% in size
Conditions: HepG2 caspase-3/7 activation, Caspase-Glo luminescence, 17 h; series mostly up to 92.4 µM; caspase activation: at the top concentration
How it was run: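 Wild-type HepG2 cells, 2,000/well, settled 5 hr at 37 C and 5% CO2, then compound-treated for 17 hr; caspase-3/7 activity read by luminescent Caspase-Glo 3/7 after 30 min at room temperature.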
In the case of `CN1CCN(C2=Nc3cc(F)ccc3Cc3ccccc32)CC1`, the “caspase activation” value is reported as 3.5% [at 42.5 µM].
With `NC(=O)Cc1cccc(C(=O)c2ccccc2)c1N` the “caspase activation” value was -0.505% [at 42.5 µM].
For `CCc1cc(Cl)c(OC)c(C(=O)NC[C@@H]2CCCN2CC)c1O`, the “caspase activation” value was -0.782% [at 42.5 µM].
With `OCc1ccccc1O` the “caspase activation” value was -0.481% [at 42.5 µM].
For `CC1(O)CSC(C)(O)CS1` (centres undefined), the “caspase activation” value was -0.863%.
For `O=C(O)[C@@H](O)[C@H](O)[C@H](O)[C@@H](O)C(=O)O`, the “caspase activation” value was 0.512% [at 42.5 µM].
With `CC(=O)OC(C)OC(C)=O` the “caspase activation” value was -0.0165%.
With `CCC/C=C/CO` the “caspase activation” value was 0.634%.
For `C/C(=N\O)[C@@H](C)NCC(C)(C)CN[C@H](C)/C(C)=N/O`, the “caspase activation” value was -0.235% [at 42.5 µM].
For `COc1cc2c(cc1N)oc1ccccc12`, the “caspase activation” value was -8.5%.
In the case of `O=C1CCCCCCCCCCC(=O)OCCO1`, the “caspase activation” value is reported as -7.88%.
With `CC(CNC1CCCCC1)OC(=O)c1ccccc1` (centres undefined) the “caspase activation” value was 0.442% [at 42.5 µM].
In the case of `Cc1onc(-c2ccccc2)c1C(=O)Cl`, the “caspase activation” value is reported as -0.692% [at 42.5 µM].
With `C=CCCC=C` the “caspase activation” value was 0.247%.
In the case of `CCOC(=O)NCCC[Si](OCC)(OCC)OCC`, the “caspase activation” value is reported as 1.55%.
In the case of `OCc1c2ccccc2cc2ccccc12`, the “caspase activation” value is reported as -2.24%.
In the case of `O=C(C(Cl)Cl)N1CCOC12CCCCC2`, the “caspase activation” value is reported as 0.186%.
With `Cn1cnc2c(F)c(Nc3ccc(Br)cc3Cl)c(C(=O)NOCCO)cc21` the “caspase activation” value was 13% [at 42.5 µM].
For `CCc1nnc(NS(=O)(=O)c2ccc(N)cc2)s1`, the “caspase activation” value was 0.425% [at 42.5 µM].
In the case of `CN1CCN(c2c(F)cc3c(=O)c(C(=O)O)cn(CCF)c3c2F)CC1`, the “caspase activation” value is reported as -0.443% [at 42.5 µM].
In the case of `NCCCN1CCN(CCCN)CC1`, the “caspase activation” value is reported as -0.214%.
For `COC(=O)c1ccc(OC)cc1`, the “caspase activation” value was 0.0384%.
In the case of `NC(=O)NS(=O)(=O)c1ccc(Cl)cc1`, the “caspase activation” value is reported as -0.894% [at 42.5 µM].
In the case of `CCOC(=O)c1cc(=O)c2c(OCC(COc3cccc4oc(C(=O)OCC)cc(=O)c34)OC(=O)[C@@H](N)CCCCN)cccc2o1`, the “caspase activation” value is reported as -0.169% [at 42.5 µM].
